Eleven compounds from publication PMC5540273 (PLoS ONE, 2017) can be followed below.

Among the test systems are CAMK1; CAMK2A; CAMK2B; CAMK2D; CAMK2G; CAMK4; CAMKK1; CAMKK2; CASK; CDC2L2; CDK2; CDK3; CDK4-cyclinD1; CDK4-cyclinD3; CDK4; CDK5; CDK7.
What all share (details): concentration: 1 μM,replicates: in singlicate; n = 1
The test system of the next assay is T1, CDC2L1.
T1 construct: gene CDK11B

In another assay the test system is T2, CDC2L5.
T2 construct: gene CDK13

The subject of another assay is T3, CDK11.
T3 construct: gene CDK19
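Also: KINOMEscan kinase panel screen.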

In the case of `O=C(Nc1ccc(Oc2ccc3nc(NC(=O)C4CC4)cn3n2)c(F)c1)c1cccn(-c2ccccc2)c1=O`, the “%Inh” value in the assay with CAMK1 is 5%; with CAMK2A it was 1%; with CAMK2B, 0%; with CAMK2D, 3%; with CAMK2G, 2%; in the assay with CAMK4, 21%. Further, the “%Inh” value in the assay with CAMKK1 is given as 11%; in the assay with CAMKK2 it was 1%; in the assay on CASK, 3%; in the assay on CDC2L1, 13%; in the assay on CDC2L2, 6%; with CDC2L5 it was 0%. The “%Inh” value in the assay with CDK11 was 28%; in the assay on CDK2 it was 0%; in the assay with CDK3, 39%; in the assay on CDK4-cyclinD1, 0%; in the assay with CDK4-cyclinD3 it was 0%; with CDK4, 0%. Moreover, the “%Inh” value in the assay on CDK5 and with CDK7 was 0% each time.

In the case of `COc1cc2c(Nc3ccc(NC(=O)c4ccccc4)cc3)ncnc2cc1OCCCN1CCOCC1` [GSK301329], the “%Inh” value in the assay on CAMK1 worked out at 40%; with CAMK2A, 0%; in the assay with CAMK2B, 0%; with CAMK2D, 0%; with CAMK2G it was 1%; in the assay with CAMK4, 0%. The “%Inh” value stood at 0% with CAMKK1; 0% with CAMKK2; 17% in the assay with CASK; 0% with CDC2L1; 7% in the assay on CDC2L2; 0% with CDC2L5. The “%Inh” value in the assay with CDK11 was 0%; in the assay with CDK2, 0%; with CDK3, 2%; with CDK4-cyclinD1, 0%; in the assay on CDK4-cyclinD3, 0%; in the assay on CDK4, 7%. The figures for the “%Inh” value in the assay on CDK5 and in the assay on CDK7 were 0% and 24%, respectively.

For `Cc1n[nH]c2cc(Nc3ccnc(Nc4cccc(CN5CCOCC5)c4)n3)ccc12` [GW682569], the “%Inh” value with CAMK1 is listed as 43%; in the assay on CAMK2A it was 0%; in the assay with CAMK2B, 0%; in the assay with CAMK2D, 5%; with CAMK2G it was 0%; in the assay on CAMK4 it was 0%. In addition, the “%Inh” value is 21% in the assay on CAMKK1; 13% in the assay on CAMKK2; 0% with CASK; 7% in the assay on CDC2L1; 24% in the assay on CDC2L2; 0% with CDC2L5. Moreover, the “%Inh” value with CDK11 was 19%; in the assay on CDK2, 0%; with CDK3, 5%; in the assay with CDK4-cyclinD1, 0%; with CDK4-cyclinD3, 0%; in the assay on CDK4 it was 31%. In addition, the “%Inh” value in the assay on CDK5 and in the assay on CDK7 was 0% in each case.

Turning to `Cn1ccc2ncnc(Oc3ccc(NC(=O)Nc4ccnc(C(F)(F)F)c4)c(Cl)c3)c21`, the “%Inh” value in the assay on CAMK1 was 0%; with CAMK2A, 0%; in the assay on CAMK2B it was 0%; in the assay with CAMK2D, 13%; in the assay on CAMK2G it was 25%; with CAMK4, 0%. For the same compound, the “%Inh” value in the assay on CAMKK1 was 13%; with CAMKK2, 7%; in the assay on CASK it was 0%; in the assay on CDC2L1, 0%; in the assay on CDC2L2, 0%; in the assay with CDC2L5 it was 20%. Moreover, the “%Inh” value stood at 98% in the assay on CDK11; 0% in the assay on CDK2; 0% in the assay with CDK3; 0% in the assay on CDK4-cyclinD1; 0% in the assay with CDK4-cyclinD3; 0% in the assay on CDK4. The entries for the “%Inh” value in the assay with CDK5 and with CDK7 were 0% and 1%, respectively.

In the case of `CC(=O)Nc1ccc(-c2cc3ncnc(SCC(=O)O)c3s2)cc1`, the “%Inh” value is reported as 0% in the assay with CAMK1; 55% in the assay on CAMK2A; 58% in the assay with CAMK2B; 21% in the assay with CAMK2D; 18% with CAMK2G; 23% in the assay on CAMK4. For the same compound, the “%Inh” value with CAMKK1 was 90.6%; in the assay with CAMKK2 it was 92.3%; in the assay on CASK, 8%; in the assay with CDC2L1, 9%; with CDC2L2, 17%; in the assay on CDC2L5, 0%. The “%Inh” value in the assay on CDK11 is given as 26%; with CDK2 it was 12%; with CDK3 it was 4%; in the assay with CDK4-cyclinD1 it was 16%; in the assay on CDK4-cyclinD3 it was 31%; with CDK4 it was 0%. Besides, the “%Inh” value in the assay with CDK5 was 14%; in the assay on CDK7 it was 40%.

In the case of `Cl.Nc1n[nH]c2cc(-c3ccccn3)ccc12` [GSK2189892], the “%Inh” value in the assay on CAMK1 worked out at 23%; in the assay on CAMK2A it was 0%; in the assay with CAMK2B it was 0%; in the assay with CAMK2D, 2%; with CAMK2G, 24%; in the assay on CAMK4, 0%. Moreover, the “%Inh” value in the assay with CAMKK1 turned out to be 0%; in the assay on CAMKK2, 9%; with CASK, 0%; in the assay on CDC2L1, 1%; in the assay with CDC2L2, 23%; with CDC2L5 it was 0%. Moreover, the “%Inh” value in the assay on CDK11 stood at 2%; with CDK2, 0%; in the assay with CDK3, 0%; in the assay with CDK4-cyclinD1 it was 0%; in the assay on CDK4-cyclinD3 it was 0%; with CDK4, 0%. For the same compound, the “%Inh” value in the assay with CDK5 and with CDK7 was 0% in each case.

For the compound `C[C@@H](Oc1cc(-n2cnc3cc(-c4cnn(C)c4)ccc32)sc1C(N)=O)c1ccccc1Cl` [GSK580432], the “%Inh” value in the assay on CAMK1 came to 39%; in the assay with CAMK2A, 0%; with CAMK2B, 9%; in the assay on CAMK2D, 23%; in the assay on CAMK2G, 25%; with CAMK4, 0%. The “%Inh” value was 59% in the assay with CAMKK1; 90.3% with CAMKK2; 23% in the assay with CASK; 0% in the assay on CDC2L1; 0% with CDC2L2; 0% in the assay on CDC2L5. Further, the “%Inh” value in the assay with CDK11 stood at 28%; in the assay with CDK2, 26%; in the assay on CDK3, 20%; with CDK4-cyclinD1, 0%; in the assay on CDK4-cyclinD3 it was 3%; with CDK4, 18%. In addition, the “%Inh” value in the assay with CDK5 and with CDK7 was 0% throughout.

With `CC(=O)c1c(-c2ccncc2)[nH]c(-c2ccncc2)c1C` [GW493036], the “%Inh” value with CAMK1 worked out at 26%; in the assay with CAMK2A, 0%; in the assay on CAMK2B it was 0%; in the assay on CAMK2D, 0%; in the assay with CAMK2G it was 0%; with CAMK4 it was 0%. The “%Inh” value in the assay with CAMKK1 came to 0%; with CAMKK2 it was 0%; in the assay on CASK, 25%; in the assay with CDC2L1 it was 0%; with CDC2L2 it was 4%; in the assay on CDC2L5, 0%. In addition, the “%Inh” value was 13% in the assay on CDK11; 31% in the assay on CDK2; 53% with CDK3; 0% in the assay on CDK4-cyclinD1; 38% with CDK4-cyclinD3; 0% in the assay on CDK4. Moreover, the “%Inh” value turned out to be 0% in the assay on CDK5 and 96.2% with CDK7.

Take `C[C@@H]1CNc2c(sc3ccc4nc(-c5ccc(O)cc5)ccc4c23)C(=O)N1`: the “%Inh” value is given as 16% in the assay on CAMK1; 35% in the assay with CAMK2A; 36% in the assay on CAMK2B; 32% with CAMK2D; 23% in the assay with CAMK2G; 30% in the assay with CAMK4. The “%Inh” value with CAMKK1 came out at 40%; in the assay with CAMKK2 it was 58%; with CASK, 0%; in the assay with CDC2L1, 0%; in the assay with CDC2L2, 6%; in the assay on CDC2L5, 0%. The “%Inh” value came out at 37% in the assay with CDK11; 0% with CDK2; 12% with CDK3; 30% with CDK4-cyclinD1; 0% in the assay with CDK4-cyclinD3; 4% with CDK4. Besides, the “%Inh” value is 25% with CDK5 and 82% in the assay with CDK7.

As for `COc1cc2nccc(Nc3ccc(Oc4ccccc4)cc3)c2cc1OC.Cl` [GI261656], the “%Inh” value came out at 20% in the assay with CAMK1; 0% with CAMK2A; 0% in the assay on CAMK2B; 16% with CAMK2D; 18% in the assay with CAMK2G; 0% with CAMK4. Also, the “%Inh” value was 7% in the assay on CAMKK1; 17% in the assay on CAMKK2; 0% in the assay on CASK; 0% in the assay with CDC2L1; 28% with CDC2L2; 0% in the assay on CDC2L5. Also, the “%Inh” value with CDK11 worked out at 0%; in the assay with CDK2 it was 0%; in the assay on CDK3, 0%; with CDK4-cyclinD1 it was 0%; in the assay on CDK4-cyclinD3 it was 0%; with CDK4 it was 44%. For the same compound, the “%Inh” value in the assay with CDK5 and with CDK7 was 0% throughout.

Take `Cn1ccc2ncnc(Oc3ccc(NC(=O)Nc4cnn(C(C)(C)C)c4)c(Cl)c3)c21`: the “%Inh” value in the assay on CAMK1 stood at 9%; in the assay on CAMK2A, 0%; with CAMK2B it was 17%; in the assay with CAMK2D it was 0%; in the assay on CAMK2G it was 2%; with CAMK4 it was 7%. Besides, the “%Inh” value in the assay with CAMKK1 is recorded as 0%; with CAMKK2 it was 0%; in the assay with CASK, 10%; with CDC2L1 it was 0%; with CDC2L2, 0%; in the assay with CDC2L5, 45%. The “%Inh” value with CDK11 was found to be 99.6%; with CDK2, 0%; in the assay on CDK3, 0%; in the assay on CDK4-cyclinD1, 0%; in the assay with CDK4-cyclinD3, 0%; in the assay on CDK4 it was 0%. The “%Inh” value is 2% in the assay on CDK5 and 27% in the assay on CDK7.
